Compound activity as filed in PubChem.
DT40 TDP1 CPT: DT40-hTDP1 cell growth loss with CPT; chicken DT40 Tdp1-/-;hTDP1 cells + 20 nM CPT, ATP luminescence, 48 h; Potency, µM (titrated, usually from 46.2 µM), inactives show top-dose activity change, negative = growth inhibition, hits mostly inhibitors; 420,000 tested, 12% active; AID 686979; further: nearly all actives have a fitted effect of over 55% in size
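Chicken DT40 Tdp1-/- cells stably complemented with human TDP1 were seeded at 400 cells/well in medium containing 20 nM camptothecin, exposed to pin-transferred compounds, and grown at 37 °C for at least 48 hr. Viability was read as ATP luminescence.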
VP16 counter: inhibits Gal4-VP16 luciferase reporter, ROR gamma counter-screen; Potency, µM (titrated, usually from 53.6 µM), for inactives: top-dose activity, negative = inhibition, most hits filed as inhibitors; AID 2546; 310,000 tested, 3.5% active; Drosophila S2 Gal4-VP16 UAS-luciferase, luminescence, 20 h;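 further: Gal4-VP16 expression switched on by copper sulfate through the metallothionein promoter; nearly all actives have a fitted effect of over 50% in size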
TDP1 cell noCPT: qHTS for Inhibitors of human tyrosyl-DNA phosphodiesterase 1 (TDP1): qHTS in cells in absence of CPT; DT40 Tdp1-/- hTDP1 cells, no CPT, ATP luminescence, 48 h; Potency, µM (doses to about 46.2 µM), inactives show top-dose activity change, negative = growth inhibition, hits mostly inhibitors; 420,000 tested, 15% active; AID 686978, 2013; further: nearly all actives have a fitted effect of over 55% in size
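A cellular qHTS used chicken DT40 cells lacking endogenous Tdp1 but carrying stably transfected human TDP1. Compounds were applied without camptothecin, and cell growth kinetics were judged by ATP-dependent luminescence after ≥48 hr.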
RORgamma inh: blocks mouse ROR gamma transcriptional activity; P51450; Drosophila S2 Gal4-RORgamma UAS-luciferase reporter, 20 h; Potency, µM (highest dose often 53.6 µM), inactives show top-dose activity change, negative = inhibition, actives largely listed as inhibitors; 310,000 tested, 5.4% active; AID 2551; further: nearly all actives have a fitted effect of over 60% in size
Target sequence (P51450 whole entry, looked up, the tested form may be a part): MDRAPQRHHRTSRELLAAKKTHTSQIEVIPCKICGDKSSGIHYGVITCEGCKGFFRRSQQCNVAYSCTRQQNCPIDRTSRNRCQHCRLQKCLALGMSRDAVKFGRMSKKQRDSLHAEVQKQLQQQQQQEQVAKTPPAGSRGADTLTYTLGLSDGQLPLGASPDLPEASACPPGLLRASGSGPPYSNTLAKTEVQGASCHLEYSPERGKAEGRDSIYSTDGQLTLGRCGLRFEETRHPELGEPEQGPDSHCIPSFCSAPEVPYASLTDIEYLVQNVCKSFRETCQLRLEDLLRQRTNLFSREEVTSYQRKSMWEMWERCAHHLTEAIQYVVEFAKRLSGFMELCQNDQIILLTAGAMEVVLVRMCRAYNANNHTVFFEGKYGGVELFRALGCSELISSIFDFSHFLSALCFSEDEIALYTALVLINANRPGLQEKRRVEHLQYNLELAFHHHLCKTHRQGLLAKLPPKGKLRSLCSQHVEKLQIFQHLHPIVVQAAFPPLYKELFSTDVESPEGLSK
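Drosophila S2 cells stably expressing Gal4-DBD/mouse RORγ fusion under metallothionein promoter plus UAS-luciferase; compound 1 h, then 700 uM CuSO4 induction for 20 h at ambient temperature; inhibition read as reduced luminescence.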
TDP1 inh: TDP1 (human) enzyme inhibition; recombinant TDP1, AlphaScreen DNA substrate cleavage; Potency, µM (highest dose often 130 µM), inactives show at the highest dose activity change, negative = inhibition, hits mostly inhibitors; AID 485290; 350,000 tested, 0.28% active; further: nearly all actives have a fitted effect of over 40% in size
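Here, a 5' biotin and 3' phosphotyrosine-FITC DNA oligonucleotide reports Tdp1 activity: intact substrate bridges AlphaScreen beads, while cleavage leaves a 3' phosphate and drops signal. All incubations at room temperature.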
The depositor's hits bear a star; [ ] = another dose, or the depositor's remark. A selection: hits, their analogues and other compounds. The true share with any hit is near 19%. The call rests on the fitted dose curve; in most records, active means well fitted curve in the direction sought with a large enough effect; inconclusive means small, poorly fitted or top-dose-only effect, or another doubt; inactive means no such curve, though single readings can be large; an effect the other way counts as inactive or inconclusive. On the % scale 0 is the no-effect control and ±100 the full control effect; potency means the concentration at half of the fitted maximal effect.

What do the screens show for `Cc1ccc(C)c(S(=O)(=O)c2nnn3c2nc(NC2CCCCC2)c2sccc23)c1`?
DT40 TDP1 CPT: inconclusive; TDP1 cell noCPT: inconclusive; TDP1 inh: 3%

How did COc1ccc(-c2ccccc2[C@H]2[C@@H]3C=CC[C@@H](C)[C@@H]3C(=O)N2Cc2ccccc2)cc1 do in these assays?
DT40 TDP1 CPT: 13µM*; VP16 counter: inconclusive; TDP1 cell noCPT: 10µM*; RORgamma inh: inconclusive; TDP1 inh: 0%[56.1 µM]

Results for Cc1ccccc1CS(=O)(=O)CCC(=O)NCCCN1CCN(c2ccccc2F)CC1 ?
DT40 TDP1 CPT: inconclusive; VP16 counter: 0%; TDP1 cell noCPT: inconclusive; RORgamma inh: 0%; TDP1 inh: 5%

Results for O=C(NC(c1ccc(-c2ccccc2)cc1)c1cnccn1)C1CCN(Cc2cccc(C(F)(F)F)c2)CC1 (stereo not drawn) ?
DT40 TDP1 CPT: 26µM*; TDP1 cell noCPT: 18µM*

How did CC(C)N1CCN(Cc2ccc(OCc3ccccc3)cc2)CC1CCO (stereo not drawn) do in these assays?
DT40 TDP1 CPT: inconclusive; VP16 counter: -2%; TDP1 cell noCPT: inconclusive; RORgamma inh: 1%; TDP1 inh: 0%

What do the screens show for `COc1ccc(CC(=O)Cc2ccc(OC)c(OC)c2)cc1OC`?
DT40 TDP1 CPT: -12%; TDP1 cell noCPT: inconclusive

Results for CN(C)S(=O)(=O)c1cccc(NC(=S)Nc2cc(Cl)cc(Cl)c2)c1 ?
DT40 TDP1 CPT: 26µM*; VP16 counter: -2%; TDP1 cell noCPT: 23µM*; RORgamma inh: 31%; TDP1 inh: 0%

Results for Oc1ccccc1/C=N/n1cnnc1 ?
DT40 TDP1 CPT: 7%; VP16 counter: -2%; TDP1 cell noCPT: 0%; RORgamma inh: -3%; TDP1 inh: -2%

What do the screens show for `COc1ccc(O)c(/C=C2/SC(=S)N(Cc3ccccc3)C2=O)c1`?
DT40 TDP1 CPT: inconclusive; VP16 counter: 17%; TDP1 cell noCPT: 21µM*; RORgamma inh: -10%

Results for COc1cccc2cc(-c3nnc(-c4ccccc4)o3)c(=O)oc12 ?
DT40 TDP1 CPT: 1%; VP16 counter: inconclusive; TDP1 cell noCPT: -17%; RORgamma inh: 1.3µM*; TDP1 inh: 1%

Results for CCn1cc(C(=O)N2CCCC2)c(=O)c2cc(S(=O)(=O)N3CCOCC3)ccc21 ?
DT40 TDP1 CPT: -22%; VP16 counter: 3%; TDP1 cell noCPT: 28%; RORgamma inh: 4.5µM*; TDP1 inh: 2%

Results for Cc1ccc(CNS(=O)(=O)c2c(C(=O)N3CCCCCC3)c(C)n(C)c2C)cc1 ?
DT40 TDP1 CPT: -10%; VP16 counter: -6%; TDP1 cell noCPT: 0%; RORgamma inh: -13%; TDP1 inh: 7%

How did CCC(=O)Oc1ccc(C(=O)Nc2ccc3c(c2)OCO3)cc1 do in these assays?
DT40 TDP1 CPT: inconclusive; VP16 counter: inconclusive; TDP1 cell noCPT: 21µM*; RORgamma inh: -21%; TDP1 inh: 0%

How did Cc1ccc(Cl)cc1-n1ncc2c(NC3CCCCCC3)ncnc21 do in these assays?
DT40 TDP1 CPT: 21µM*; TDP1 cell noCPT: 21µM*; TDP1 inh: 5%

What do the screens show for `O=C(NC1CCCCC1)C(c1cccs1)N(Cc1cccs1)C(=O)c1ccco1` (stereo not drawn)?
DT40 TDP1 CPT: 15µM*; VP16 counter: inconclusive; TDP1 cell noCPT: 9.2µM*; RORgamma inh: inconclusive; TDP1 inh: 2%

What do the screens show for `COc1ccc(N2CSC3=C(C#N)C(c4cc(OC)c(OC)cc4OC)CC(=O)N3C2)c(OC)c1` (stereo not drawn)?
DT40 TDP1 CPT: inconclusive; VP16 counter: 4%; TDP1 cell noCPT: inconclusive; RORgamma inh: 13µM*; TDP1 inh: 5%

How did Cc1ccc(SCc2cc(=O)[nH]c(Nc3nc(C)c4ccccc4n3)n2)cc1 do in these assays?
DT40 TDP1 CPT: 12µM*; VP16 counter: -7%; TDP1 cell noCPT: inconclusive; RORgamma inh: 4%; TDP1 inh: 5%

How did Cc1cccc2c1Sc1ccc(Cl)cc1CC2N1CCNCC1 (stereo not drawn) do in these assays?
DT40 TDP1 CPT: 16µM*; TDP1 cell noCPT: 18µM*

What do the screens show for `Cc1cccc(C)c1Nc1c(-c2ccc(O)cc2)nc2sccn12`?
DT40 TDP1 CPT: 6.5µM*; TDP1 cell noCPT: 7.3µM*; TDP1 inh: 8%

How did CC(=O)N1CCN(S(=O)(=O)c2cccc(C(=O)NC3CC3)c2)CC1 do in these assays?
DT40 TDP1 CPT: 23%; TDP1 cell noCPT: 1%; TDP1 inh: 0%

Results for OC[C@@H]1[C@@H](c2ccccc2)C(c2ccc(F)cc2)=NN1c1ccccc1 ?
DT40 TDP1 CPT: inconclusive; VP16 counter: inconclusive; TDP1 cell noCPT: inconclusive; RORgamma inh: 0%; TDP1 inh: -21%[56.1 µM]

Results for CCOc1ccc(-c2cc(NC(=O)Nc3cccc(C(C)=O)c3)c(C(=O)OC)s2)cc1 ?
DT40 TDP1 CPT: 23µM*; TDP1 cell noCPT: -10%; TDP1 inh: -3%

How did CN1CCN(C(=O)CCN2C(=O)S/C(=C/c3ccc(Cl)cc3)C2=O)CC1 do in these assays?
DT40 TDP1 CPT: 13µM*; VP16 counter: 8%; TDP1 cell noCPT: 13µM*; RORgamma inh: 23%; TDP1 inh: 4%

How did Cc1nnsc1NC(=O)OCc1ccc(Cl)cc1Cl do in these assays?
DT40 TDP1 CPT: -25%; VP16 counter: -9%; TDP1 cell noCPT: inconclusive; RORgamma inh: inconclusive; TDP1 inh: 4%

What do the screens show for `CC(NCc1ccccc1O)C12CC3CC(CC(C3)C1)C2` (stereo not drawn)?
DT40 TDP1 CPT: inconclusive; VP16 counter: 1%; TDP1 cell noCPT: inconclusive; RORgamma inh: -2%

What do the screens show for `CCOC(=O)c1cn(CC)c2ccc(S(=O)(=O)N3CC(C)CC(C)C3)cc2c1=O` (stereo not drawn)?
DT40 TDP1 CPT: inconclusive; VP16 counter: -3%; TDP1 cell noCPT: -18%; RORgamma inh: 27%; TDP1 inh: 6%

What do the screens show for `O=C1c2ccccc2C(Nc2ccc(F)c(Cl)c2)N1c1ccccn1` (stereo not drawn)?
DT40 TDP1 CPT: 16µM*; VP16 counter: 20%; TDP1 cell noCPT: inconclusive; RORgamma inh: 18%; TDP1 inh: -2%

Results for Cc1csc(NC(=O)CSc2nnc(CCNC(=O)c3cccs3)n2C)n1 ?
DT40 TDP1 CPT: -6%; VP16 counter: 5%; TDP1 cell noCPT: -5%; RORgamma inh: inconclusive; TDP1 inh: 2%
